Key:
Test in all cases: DAPPL (digital affinity profiling via proximity ligation, sequencing); 10 mM Tris-HCl pH 7.5, 50 mM NaCl, 1 mM DTT, 4% glycerol, room temperature, 30 min; GST-TFs on glutathione beads, 16-mer random dsDNA library, 0.1% formaldehyde crosslink after washing; high values mean tight binding
Conditions in all cases: protein: recombinant; tags: N-terminal GST; dsDNA, one strand shown
[1] = target: T1, FLI1 (Homo sapiens, UniProt Q01543 1-452)
T1 sequence: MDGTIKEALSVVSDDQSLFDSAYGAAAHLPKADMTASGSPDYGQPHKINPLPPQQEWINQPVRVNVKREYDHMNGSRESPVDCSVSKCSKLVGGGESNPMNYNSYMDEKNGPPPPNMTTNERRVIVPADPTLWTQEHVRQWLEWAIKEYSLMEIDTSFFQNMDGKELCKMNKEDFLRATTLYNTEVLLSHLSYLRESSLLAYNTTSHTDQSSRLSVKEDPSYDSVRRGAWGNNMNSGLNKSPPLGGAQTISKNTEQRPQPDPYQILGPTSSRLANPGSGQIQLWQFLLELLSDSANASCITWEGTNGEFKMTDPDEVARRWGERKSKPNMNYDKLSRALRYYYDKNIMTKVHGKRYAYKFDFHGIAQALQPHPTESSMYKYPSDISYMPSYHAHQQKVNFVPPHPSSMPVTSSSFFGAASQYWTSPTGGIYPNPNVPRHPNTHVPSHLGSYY
Summary of the method: (§1)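 Human transcription factors carrying a GST fusion were produced in yeast, bound to glutathione beads, tagged with DNA barcodes and pooled together with a tag-only sample. Each pool was held with 200 nmole of a random double-stranded 16-mer DNA library in Tris/NaCl/DTT/glycerol buffer for 30 min at room temperature, then washed, crosslinked in 0.1% formaldehyde, proximity-ligated with BsaI/T4 ligase (1 h, 37 °C), PCR-amplified and sequenced on an Illumina NextSeq500. Binding signal is the read frequency of each hexamer for a given factor divided by its frequency in the tag-only sample.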

[2] = target: T2, ELK1 (Homo sapiens, UniProt P19419 1-428)
T2 sequence: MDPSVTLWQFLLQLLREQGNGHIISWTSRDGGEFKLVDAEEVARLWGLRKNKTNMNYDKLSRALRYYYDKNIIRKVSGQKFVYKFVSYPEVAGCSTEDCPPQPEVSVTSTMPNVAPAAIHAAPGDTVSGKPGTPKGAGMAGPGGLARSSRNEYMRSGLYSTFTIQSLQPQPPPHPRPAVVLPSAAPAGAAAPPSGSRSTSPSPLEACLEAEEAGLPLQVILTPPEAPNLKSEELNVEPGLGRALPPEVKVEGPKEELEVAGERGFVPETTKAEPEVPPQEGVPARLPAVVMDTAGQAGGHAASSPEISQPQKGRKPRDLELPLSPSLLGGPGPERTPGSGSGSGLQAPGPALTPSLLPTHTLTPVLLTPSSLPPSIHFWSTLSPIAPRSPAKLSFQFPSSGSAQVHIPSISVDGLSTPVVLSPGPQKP
Summary of the method: as §1

[3] = target: T3, GABPA (Homo sapiens, UniProt Q06546 1-454)
T3 sequence: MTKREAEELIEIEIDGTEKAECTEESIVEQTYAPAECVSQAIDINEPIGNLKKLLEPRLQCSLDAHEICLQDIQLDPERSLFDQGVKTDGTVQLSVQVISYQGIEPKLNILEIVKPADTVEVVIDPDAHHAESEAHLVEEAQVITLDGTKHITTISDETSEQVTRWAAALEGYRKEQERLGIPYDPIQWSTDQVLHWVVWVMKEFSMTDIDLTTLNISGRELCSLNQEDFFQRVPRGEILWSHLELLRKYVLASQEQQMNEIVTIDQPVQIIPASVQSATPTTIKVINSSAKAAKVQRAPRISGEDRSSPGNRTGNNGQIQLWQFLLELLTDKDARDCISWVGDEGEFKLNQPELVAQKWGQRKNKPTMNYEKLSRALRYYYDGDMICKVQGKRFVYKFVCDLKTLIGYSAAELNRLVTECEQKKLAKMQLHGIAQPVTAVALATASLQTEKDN
Summary of the method: as §1

[4] = target: ELF1 (Homo sapiens, UniProt P32519 1-619)
Summary of the method: as §1

[5] = target: SPI1 (Homo sapiens, UniProt P17947 1-270)
Summary of the method: as §1

[6] = target: SPIB (Homo sapiens, UniProt Q01892 1-262)
Summary of the method: as §1

[7] = target: T4, FEV (Homo sapiens, UniProt Q99581 1-238)
T4 sequence: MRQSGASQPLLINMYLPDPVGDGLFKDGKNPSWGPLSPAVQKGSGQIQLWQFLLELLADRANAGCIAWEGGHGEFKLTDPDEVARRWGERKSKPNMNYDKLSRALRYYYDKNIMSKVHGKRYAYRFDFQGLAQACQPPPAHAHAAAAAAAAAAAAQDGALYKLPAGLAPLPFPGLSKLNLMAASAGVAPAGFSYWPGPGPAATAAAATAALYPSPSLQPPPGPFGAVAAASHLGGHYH
Summary of the method: as §1

[8] = target: ETV5 (Homo sapiens, UniProt P41161 1-510)
Summary of the method: as §1

[9] = target: T5, SPIC (Homo sapiens, UniProt Q8N5J4 1-248)
T5 sequence: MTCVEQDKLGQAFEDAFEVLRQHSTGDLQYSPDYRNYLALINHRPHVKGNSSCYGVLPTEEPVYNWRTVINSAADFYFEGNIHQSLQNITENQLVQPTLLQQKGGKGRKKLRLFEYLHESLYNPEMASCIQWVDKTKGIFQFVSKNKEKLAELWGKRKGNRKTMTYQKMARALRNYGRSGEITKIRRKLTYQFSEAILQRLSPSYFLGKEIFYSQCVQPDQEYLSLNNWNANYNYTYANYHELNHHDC
Summary of the method: as §1

[10] = target: ELF4 (Homo sapiens, UniProt Q99607 1-663)
Summary of the method: as §1

[11] = target: T6, ELK4 (Homo sapiens, UniProt P28324-2 1-405)
T6 sequence: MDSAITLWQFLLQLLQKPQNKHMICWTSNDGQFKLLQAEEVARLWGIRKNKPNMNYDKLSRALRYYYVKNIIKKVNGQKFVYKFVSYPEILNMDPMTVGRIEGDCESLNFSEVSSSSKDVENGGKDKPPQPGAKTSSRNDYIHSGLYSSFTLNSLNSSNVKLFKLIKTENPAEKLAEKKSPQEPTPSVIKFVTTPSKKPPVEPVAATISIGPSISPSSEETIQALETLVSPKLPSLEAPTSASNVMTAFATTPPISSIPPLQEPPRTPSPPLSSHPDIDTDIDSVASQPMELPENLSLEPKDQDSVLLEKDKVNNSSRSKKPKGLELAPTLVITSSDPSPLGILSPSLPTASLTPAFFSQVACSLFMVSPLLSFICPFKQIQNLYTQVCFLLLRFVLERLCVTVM
Summary of the method: as §1

[12] = target: T7, ETV2 (Homo sapiens, UniProt O00321 1-342)
T7 sequence: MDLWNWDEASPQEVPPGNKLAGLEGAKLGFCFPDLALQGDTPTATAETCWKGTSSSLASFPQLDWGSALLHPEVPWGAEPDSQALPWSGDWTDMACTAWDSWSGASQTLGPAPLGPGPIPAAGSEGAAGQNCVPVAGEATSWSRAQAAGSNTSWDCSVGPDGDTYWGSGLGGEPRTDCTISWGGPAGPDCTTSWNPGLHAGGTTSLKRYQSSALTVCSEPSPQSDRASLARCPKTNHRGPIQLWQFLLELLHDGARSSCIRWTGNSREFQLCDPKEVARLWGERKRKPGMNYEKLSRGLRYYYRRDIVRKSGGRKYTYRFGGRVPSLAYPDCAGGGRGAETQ
Summary of the method: as §1

[13] = target: ETV1 (Homo sapiens, UniProt P50549 1-477)
Summary of the method: as §1

[14] = target: T8, ERG (Homo sapiens, UniProt P11308 1-479)
T8 sequence: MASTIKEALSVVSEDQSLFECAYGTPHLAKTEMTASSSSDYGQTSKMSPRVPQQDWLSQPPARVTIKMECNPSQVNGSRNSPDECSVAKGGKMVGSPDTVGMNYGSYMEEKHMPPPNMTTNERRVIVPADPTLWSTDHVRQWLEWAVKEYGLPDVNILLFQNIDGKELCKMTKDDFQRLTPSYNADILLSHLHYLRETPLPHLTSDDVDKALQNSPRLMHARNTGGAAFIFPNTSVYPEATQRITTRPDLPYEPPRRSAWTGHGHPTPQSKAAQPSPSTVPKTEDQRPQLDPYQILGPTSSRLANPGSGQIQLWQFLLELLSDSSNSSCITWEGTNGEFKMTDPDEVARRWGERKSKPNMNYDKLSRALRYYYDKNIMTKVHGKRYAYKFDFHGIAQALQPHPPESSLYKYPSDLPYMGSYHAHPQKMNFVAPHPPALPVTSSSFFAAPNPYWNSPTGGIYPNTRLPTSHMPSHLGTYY
Summary of the method: as §1

[15] = target: T9, ELK3 (Homo sapiens, UniProt P41970 1-407)
T9 sequence: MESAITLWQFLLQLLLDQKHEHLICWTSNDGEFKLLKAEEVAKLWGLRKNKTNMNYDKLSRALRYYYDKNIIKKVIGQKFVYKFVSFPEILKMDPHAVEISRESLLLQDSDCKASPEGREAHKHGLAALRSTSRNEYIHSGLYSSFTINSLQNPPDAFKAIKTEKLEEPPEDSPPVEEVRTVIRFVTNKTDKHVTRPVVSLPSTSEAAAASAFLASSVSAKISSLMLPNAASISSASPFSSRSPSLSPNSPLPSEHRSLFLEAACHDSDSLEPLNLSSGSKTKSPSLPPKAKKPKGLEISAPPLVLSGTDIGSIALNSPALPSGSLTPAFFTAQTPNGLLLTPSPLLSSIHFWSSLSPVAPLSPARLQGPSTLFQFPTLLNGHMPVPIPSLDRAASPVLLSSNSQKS
Summary of the method: as §1

[16] = target: T10, EHF (Homo sapiens, UniProt Q9NZC4 1-300)
T10 sequence: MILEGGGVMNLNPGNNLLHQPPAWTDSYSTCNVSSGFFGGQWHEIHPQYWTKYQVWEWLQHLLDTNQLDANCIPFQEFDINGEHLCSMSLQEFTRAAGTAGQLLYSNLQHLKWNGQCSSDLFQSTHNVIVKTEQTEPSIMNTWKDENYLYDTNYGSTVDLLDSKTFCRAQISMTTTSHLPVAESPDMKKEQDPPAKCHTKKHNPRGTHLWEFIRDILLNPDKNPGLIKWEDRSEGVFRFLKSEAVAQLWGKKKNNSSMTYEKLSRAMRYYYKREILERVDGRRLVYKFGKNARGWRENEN
Summary of the method: as §1

Sequence of ETV5 (P41161 whole entry): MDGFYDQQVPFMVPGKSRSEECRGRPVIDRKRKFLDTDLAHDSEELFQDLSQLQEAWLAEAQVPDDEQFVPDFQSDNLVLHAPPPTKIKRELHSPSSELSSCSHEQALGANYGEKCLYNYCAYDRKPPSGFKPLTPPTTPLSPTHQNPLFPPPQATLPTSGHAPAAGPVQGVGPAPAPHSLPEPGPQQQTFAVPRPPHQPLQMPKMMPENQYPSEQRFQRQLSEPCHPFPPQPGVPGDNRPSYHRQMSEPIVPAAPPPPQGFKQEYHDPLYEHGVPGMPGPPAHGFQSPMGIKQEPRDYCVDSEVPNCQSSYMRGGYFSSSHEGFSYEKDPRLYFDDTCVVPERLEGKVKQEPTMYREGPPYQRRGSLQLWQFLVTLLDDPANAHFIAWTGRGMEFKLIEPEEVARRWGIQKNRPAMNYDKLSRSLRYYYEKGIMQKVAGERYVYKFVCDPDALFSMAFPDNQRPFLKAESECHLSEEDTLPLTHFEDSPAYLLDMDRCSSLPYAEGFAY
Sequence of SPIB (Q01892 whole entry): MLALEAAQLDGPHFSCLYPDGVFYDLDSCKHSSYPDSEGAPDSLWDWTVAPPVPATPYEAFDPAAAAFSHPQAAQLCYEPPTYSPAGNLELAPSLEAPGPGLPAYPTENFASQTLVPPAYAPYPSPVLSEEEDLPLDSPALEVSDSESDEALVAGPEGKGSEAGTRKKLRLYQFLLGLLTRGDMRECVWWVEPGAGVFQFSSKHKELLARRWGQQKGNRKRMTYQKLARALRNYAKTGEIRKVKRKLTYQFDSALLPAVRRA
Sequence of ELF4 (Q99607 whole entry): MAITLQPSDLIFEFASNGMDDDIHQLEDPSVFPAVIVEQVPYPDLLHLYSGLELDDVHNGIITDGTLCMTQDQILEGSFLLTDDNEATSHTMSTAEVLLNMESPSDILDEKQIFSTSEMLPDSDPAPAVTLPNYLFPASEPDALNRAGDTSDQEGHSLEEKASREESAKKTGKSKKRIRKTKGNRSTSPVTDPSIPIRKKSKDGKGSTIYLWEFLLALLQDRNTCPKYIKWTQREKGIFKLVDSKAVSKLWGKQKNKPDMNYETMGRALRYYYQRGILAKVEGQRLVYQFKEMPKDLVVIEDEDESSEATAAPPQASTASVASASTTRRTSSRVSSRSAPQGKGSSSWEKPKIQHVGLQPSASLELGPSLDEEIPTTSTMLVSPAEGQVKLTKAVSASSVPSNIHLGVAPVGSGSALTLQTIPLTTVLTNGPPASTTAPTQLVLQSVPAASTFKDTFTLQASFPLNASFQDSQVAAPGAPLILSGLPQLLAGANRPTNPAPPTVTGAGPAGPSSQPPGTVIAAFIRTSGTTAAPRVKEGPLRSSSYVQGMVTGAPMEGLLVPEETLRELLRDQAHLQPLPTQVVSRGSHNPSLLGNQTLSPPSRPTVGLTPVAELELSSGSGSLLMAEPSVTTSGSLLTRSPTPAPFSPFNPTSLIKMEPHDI
Sequence of ELF1 (P32519 whole entry): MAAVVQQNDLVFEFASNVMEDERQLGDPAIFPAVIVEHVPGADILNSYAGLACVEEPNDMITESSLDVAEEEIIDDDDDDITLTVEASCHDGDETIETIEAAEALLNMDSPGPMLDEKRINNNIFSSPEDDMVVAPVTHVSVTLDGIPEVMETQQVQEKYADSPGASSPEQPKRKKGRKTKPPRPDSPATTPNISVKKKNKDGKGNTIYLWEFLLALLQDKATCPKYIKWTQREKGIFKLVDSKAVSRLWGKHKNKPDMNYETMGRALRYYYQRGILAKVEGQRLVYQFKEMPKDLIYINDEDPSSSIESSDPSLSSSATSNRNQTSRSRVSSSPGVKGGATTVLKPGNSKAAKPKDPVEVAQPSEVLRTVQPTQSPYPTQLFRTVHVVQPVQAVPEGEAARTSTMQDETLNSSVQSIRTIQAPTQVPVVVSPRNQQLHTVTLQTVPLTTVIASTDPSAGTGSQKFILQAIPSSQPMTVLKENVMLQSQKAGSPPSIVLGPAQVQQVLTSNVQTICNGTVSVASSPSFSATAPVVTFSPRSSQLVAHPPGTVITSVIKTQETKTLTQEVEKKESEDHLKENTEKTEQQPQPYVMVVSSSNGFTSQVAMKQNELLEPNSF
Sequence of ETV1 (P50549 whole entry): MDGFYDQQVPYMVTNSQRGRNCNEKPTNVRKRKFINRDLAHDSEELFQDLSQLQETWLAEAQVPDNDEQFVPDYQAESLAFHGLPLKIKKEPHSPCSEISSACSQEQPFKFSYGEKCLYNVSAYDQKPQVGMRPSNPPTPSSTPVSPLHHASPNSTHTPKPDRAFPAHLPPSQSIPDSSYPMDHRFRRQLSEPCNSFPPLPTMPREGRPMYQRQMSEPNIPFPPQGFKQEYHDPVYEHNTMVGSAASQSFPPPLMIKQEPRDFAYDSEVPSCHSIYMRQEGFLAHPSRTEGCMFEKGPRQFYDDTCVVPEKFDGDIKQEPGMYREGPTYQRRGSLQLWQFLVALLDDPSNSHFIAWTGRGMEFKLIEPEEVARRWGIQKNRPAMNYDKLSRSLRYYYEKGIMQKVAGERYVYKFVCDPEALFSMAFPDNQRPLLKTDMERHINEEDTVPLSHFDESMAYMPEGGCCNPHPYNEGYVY

Sequence: GTTTGG
- binding signal [1]: 1.07 fold enrichment (6-mer frequency, TF over GST control)
- binding signal [2]: 1.07 fold enrichment (6-mer frequency, TF over GST control)
- binding signal [3]: 1.04 fold enrichment (6-mer frequency, TF over GST control)
- binding signal [4]: 1.05 fold enrichment (6-mer frequency, TF over GST control)
- binding signal [5]: 1.01 fold enrichment (6-mer frequency, TF over GST control)
- binding signal [6]: 1.1 fold enrichment (6-mer frequency, TF over GST control)
- binding signal [7]: 1.06 fold enrichment (6-mer frequency, TF over GST control)
- binding signal [8]: 1.03 fold enrichment (6-mer frequency, TF over GST control)
- binding signal [9]: 1.24 fold enrichment (6-mer frequency, TF over GST control)
- binding signal [10]: 1.03 fold enrichment (6-mer frequency, TF over GST control)
- binding signal [11]: 1.08 fold enrichment (6-mer frequency, TF over GST control)
- binding signal [12]: 1.06 fold enrichment (6-mer frequency, TF over GST control)
- binding signal [13]: 1.07 fold enrichment (6-mer frequency, TF over GST control)

Sequence: GCCCAT
- binding signal [1]: 1.06 fold enrichment (6-mer frequency, TF over GST control)
- binding signal [2]: 1.05 fold enrichment (6-mer frequency, TF over GST control)
- binding signal [3]: 1.17 fold enrichment (6-mer frequency, TF over GST control)
- binding signal [14]: 1.04 fold enrichment (6-mer frequency, TF over GST control)
- binding signal [4]: 1.06 fold enrichment (6-mer frequency, TF over GST control)
- binding signal [5]: 1.03 fold enrichment (6-mer frequency, TF over GST control)
- binding signal [6]: 1.04 fold enrichment (6-mer frequency, TF over GST control)
- binding signal [15]: 1.04 fold enrichment (6-mer frequency, TF over GST control)
- binding signal [7]: 1.09 fold enrichment (6-mer frequency, TF over GST control)
- binding signal [8]: 1.03 fold enrichment (6-mer frequency, TF over GST control)
- binding signal [9]: 1.12 fold enrichment (6-mer frequency, TF over GST control)
- binding signal [10]: 1.07 fold enrichment (6-mer frequency, TF over GST control)
- binding signal [11]: 1.23 fold enrichment (6-mer frequency, TF over GST control)
- binding signal [12]: 1.01 fold enrichment (6-mer frequency, TF over GST control)

Sequence: CGGTAT
- binding signal [1]: 1.08 fold enrichment (6-mer frequency, TF over GST control)
- binding signal [2]: 1.12 fold enrichment (6-mer frequency, TF over GST control)
- binding signal [3]: 1.01 fold enrichment (6-mer frequency, TF over GST control)
- binding signal [14]: 1.13 fold enrichment (6-mer frequency, TF over GST control)
- binding signal [4]: 1.1 fold enrichment (6-mer frequency, TF over GST control)
- binding signal [16]: 1.08 fold enrichment (6-mer frequency, TF over GST control)
- binding signal [6]: 1.07 fold enrichment (6-mer frequency, TF over GST control)
- binding signal [15]: 1.01 fold enrichment (6-mer frequency, TF over GST control)
- binding signal [7]: 1.08 fold enrichment (6-mer frequency, TF over GST control)
- binding signal [8]: 1.06 fold enrichment (6-mer frequency, TF over GST control)
- binding signal [9]: 1.08 fold enrichment (6-mer frequency, TF over GST control)
- binding signal [10]: 1.06 fold enrichment (6-mer frequency, TF over GST control)
- binding signal [11]: 1.03 fold enrichment (6-mer frequency, TF over GST control)
- binding signal [12]: 1.31 fold enrichment (6-mer frequency, TF over GST control)
- binding signal [13]: 1.09 fold enrichment (6-mer frequency, TF over GST control)

From paper PMC7862700, “An all-to-all approach to the identification of sequence-specific readers for epigenetic DNA modifications on cytosine”
